PubChem BioAssay (NCATS)
Inconclusive results are not listed. Values without a mark were called inactive. The source made the active and inactive calls. The call rests on the fitted dose curve; in most records, active means well fitted curve in the direction sought with a large enough effect; inconclusive means small, poorly fitted or top-dose-only effect, or another doubt; inactive means no such curve, though single readings can be large; an effect the other way counts as inactive or inconclusive.

What was measured:
[1] = BET inhibitor-based combinations targeting novel dependencies in MECOM-rearranged (r) AML: SET-2 cell line (AID 2202231); settings: SET-2 AML cells viability, CellTiter-Glo luminescence, 48 h; viability: active compounds read low, concentration not given here; further: nearly all actives have a fitted effect of over 35% in size;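 on viability: plate controls were DMSO treated cells for no effect and wells without cells for full effect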
Outline: (§1)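 Each compound was tested at eleven concentrations on cells seeded at 500/well. After two days' incubation, ATP-based luminescence reported viability; responses relative to DMSO and blank wells yielded AUC and cell-line-centred Z-AUC.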

[2] = BET inhibitor-based combinations targeting novel dependencies in MECOM-rearranged (r) AML: OCI-AML3 cell line (AID 2202232); settings: Potency: OCI-AML3 viability; further: nearly all actives have a fitted effect of over 35% in size
Outline: as §1

[3] = BET inhibitor-based combinations targeting novel dependencies in MECOM-rearranged (r) AML: MV-4-11 cell line (AID 2202233); further: nearly all actives have a fitted effect of over 45% in size
Outline: (§2)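 First, 500 cells per well were seeded; next, drugs were pinned as 11-point doses; then plates sat 48 hr in the incubator; finally CellTiter-Glo was added and luminescence read, with AUC and Z-AUC computed.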

[4] = BET inhibitor-based combinations targeting novel dependencies in MECOM-rearranged (r) AML: UCSD-AML1 cell line (AID 2202235); further: nearly all actives have a fitted effect of over 40% in size
Outline: as §2

[5] = BET inhibitor-based combinations targeting novel dependencies in MECOM-rearranged (r) AML: AML-194 cell line (AID 2202237; further: nearly all actives have a fitted effect of over 40% in size)
Outline: as §1

[6] = BET inhibitor-based combinations targeting novel dependencies in MECOM-rearranged (r) AML: AML-191 cell line (AID 2202236; further: nearly all actives have a fitted effect of over 35% in size)
Outline: as §1
Potency means the concentration at half of the fitted maximal effect.

Compound | Potency [1] | Potency [2] | Potency [3] | Potency [4] | Potency [5] | Potency [6] | viability [1]
Cn1cc(/C=C/C(=O)c2cccc(F)c2)cc1/C=C/C(=O)NO | 1480 nM (active) | 3320 nM (active) | 4680 nM (active) | 4170 nM (active) | 11800 nM (active) | – | –
NC1CCCN(c2c(/C=C3\SC(=O)NC3=O)cccc2-c2ccccc2)C1 (centres undefined) | 5900 nM (active) | 235 nM (active) | 1180 nM (active) | 590 nM (active) | – | 18600 nM (active) | –
COc1ccc(S(=O)(=O)N(C(C)=O)c2ccccc2/C=C/c2cc[n+]([O-])cc2)cc1 | 2630 nM (active) | 1180 nM (active) | 1180 nM (active) | 1320 nM (active) | 833 nM (active) | 1180 nM (active) | –
CN(C)CCNC(=O)NC[C@H]1CC[C@@H]2[C@H](O1)c1cc(C(F)(F)F)ccc1N[C@H]2c1ccccc1 | 742 nM (active) | 296 nM (active) | 296 nM (active) | 235 nM (active) | 332 nM (active) | 332 nM (active) | –
c1ccc2[nH]c(-c3cscn3)nc2c1 | – | inactive | inactive | inactive | 18600 nM (active) | 18600 nM (active) | 111%
CN(C)Cc1ccc(S(=O)(=O)n2ccc(/C=C/C(=O)NO)c2)cc1 | 3720 nM (active) | 5250 nM (active) | 2350 nM (active) | 4680 nM (active) | 5900 nM (active) | 4170 nM (active) | –
Cc1ccc(NC(=O)NCc2ccc3c(c2)CN(C2CCC(=O)NC2=O)C3=O)cc1Cl (centres undefined) | 29.5 nM (active) | 3 nM (active) | 2.6 nM (active) | – | 1.9 nM (active) | 2.3 nM (active) | –
